Source: PubChem (several laboratories)
TMEM16A act: mouse TMEM16A channel activation, primary screen; AID 623877; 340,000 compounds, 0.3% hits; HEK293 TMEM16A/YFP-H148Q/I152L, iodide quench fluorescence; active compounds read low; B-score at 10 µM; Q8BHY3;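 active means fluorescence-ratio B-score plate-corrected deviation score at least 3 library SD below zero, with starting fluorescence score within 5 deviations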;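 further: channel opened by trigger with iodide after compound preincubation; score built on the fluorescence ratio of max minus min over baseline; more negative score means more quench and so TMEM16A activation or potentiation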
CHT inh: human CHT choline transport inhibition. Q9GZV3. CHT-expressing cells, membrane potential dye, choline response; active compounds read low. B-score at 10 µM. 310,000 compounds, 0.86% hits. AID 488975;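 active means B-score over 3 SD under the library average, and starting fluorescence ratio not unusually high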;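 further: choline stimulus applied at its EC90 after an EC20 pre-addition; B-score computed on integrated fluorescence ratio after choline addition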
HDAC3 inhib: inhibitors of human histone deacetylase 3; recombinant HDAC3, fluorogenic peptide/trypsin coupled, fluorescence; 320,000 compounds, 0.15% hits; inhibition, % at 8.3 µM; in the data active means inhibition above about 26%, passing the limit was not always enough
PHOSPHO1 block: PHOSPHO1 (human) inhibition | recombinant PHOSPHO1, absorbance phosphatase assay | inhibition, % at 13.3 µM | 290,000 compounds, 1.1% hits; in the data active means inhibition above about 60%
Target sequence (Q8TCT1 whole entry, looked up): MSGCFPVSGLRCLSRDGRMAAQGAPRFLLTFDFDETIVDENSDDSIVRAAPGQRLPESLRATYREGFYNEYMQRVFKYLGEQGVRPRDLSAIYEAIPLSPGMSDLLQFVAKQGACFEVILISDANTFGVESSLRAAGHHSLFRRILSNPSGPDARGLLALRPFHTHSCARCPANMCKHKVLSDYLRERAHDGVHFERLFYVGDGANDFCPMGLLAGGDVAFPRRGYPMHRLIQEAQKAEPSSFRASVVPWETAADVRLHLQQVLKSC
TMEM16A inh: inhibitors of mouse TMEM16A calcium-activated chloride channel. normalized B-score (activity score, 25-100; higher = stronger inhibition) at 10 µM. HEK293 TMEM16A/YFP iodide influx fluorescence, ionomycin. 310,000 compounds, 1.2% hits. Q8BHY3. AID 588511;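 active means ratio plate-corrected score three or more library SD toward inhibition, starting fluorescence score within five deviations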;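 further: score derived from kinetic fluorescence span divided by baseline fluorescence per well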
CHT PAM: allosterically activates the human high affinity choline transporter; Q9GZV3; CHT-expressing cells, membrane potential dye, choline EC20; active compounds read high; LV-AA mutant CHT in HEK293 cells; B-score at 10 µM; 310,000 compounds, 0.49% hits;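 active means initial fluorescence not abnormally high and integrated response B-score, plate-corrected, over 3 SD above library mean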
* = called active by the depositor; i = inactive; . = no result given. Sampled rows, rich in hits. Any-hit rate of the full collection: about 3.2%.

SMILES | TMEM16A act | CHT inh | HDAC3 inhib | PHOSPHO1 block | TMEM16A inh | CHT PAM
CN1CCN(c2ccc([N+](=O)[O-])cc2C(=O)N2CCOCC2)CC1 | i | i | -3 | 57 | i | i
C/C(=C(/CCO)SSCC1CCCO1)N(C=O)Cc1cnc(C)nc1N (stereo not drawn) | i | i | 2 | . | i | i
Clc1ccccc1OCCn1cnc2ccccc21 | i | i | . | -16 | i | i
O=S(=O)(c1ccccc1)c1nc(-c2ccccc2)oc1N1CCOCC1 | i | i | -6 | 8 | i | i
COc1ccc(-c2oc3cc(O)c(OC)c(O)c3c(=O)c2OC)cc1O | i | . | . | . | . | .
C=CCNC(=S)NNC(=O)c1cccn(Cc2ccc(Cl)cc2)c1=O | i | i | -2 | -21 | i | i
O=C(COc1ccc(-n2ccnc2)cc1)Nc1cccc(Cl)c1 | i | i | -4 | 20 | 25* | i
COC(=O)CCC(=O)Nc1sc(C)c(C)c1C(N)=O | i | i | -3 | 90* | i | i
CCN1CCN(C(=S)c2ccc(Br)cc2)CC1 | i | i | 3 | -9 | i | i
COc1ncc(-c2ccc3c(c2)S(=O)(=O)c2cccc(C(=O)NCc4ccco4)c2C3=O)cn1 | i | . | -5 | . | . | .
N#Cc1ccsc1NC(=O)c1ccc(Cl)c([N+](=O)[O-])c1 | i | -8.7* | -2 | -4 | i | i
COC(=O)CSc1nc2sc3c(c2c(=O)n1C1CCCCC1)CCN(C)C3 | . | i | 4 | 20 | i | 8.8*
CCC(=O)Nc1c2c(nn1-c1ccc(C)cc1C)CSC2 | i | i | -2 | 86* | i | i
COc1cc(C(=O)NNC(=S)NC(=O)/C=C/c2ccccc2)cc(OC)c1OC | i | i | 2 | 87* | i | i
COc1ccc(CNCCc2ccc(Cl)cc2)cc1OCc1ccccc1 | i | i | 5 | -3 | 100* | i
C[C@H]1CN([C@@H](C)CO)C(=O)c2cccc(NC(=O)Nc3ccc(C(F)(F)F)cc3)c2O[C@@H]1CN(C)C(=O)Nc1ccc(F)cc1 | i | . | 35* | . | . | .
O=C(Nc1cccc(Cl)c1N1CCCC1)c1cc2ccccc2o1 | i | i | -3 | -38 | i | i
CCOC(=O)N1CCc2c(sc(NC(=O)c3ccc(Cl)s3)c2C(N)=O)C1 | . | i | -5 | -26 | 100* | i
O=C(Nc1cccc(C(F)(F)F)c1)c1cccnc1NCCO | i | i | 12 | 5 | i | i
Cc1cc(NC(=O)c2ccc(Cl)cc2)c(C(C)C)cc1O | i | i | -3 | -21 | i | i
O=C(Nn1c(O)c(C=C2N=c3ccccc3=N2)sc1=S)c1ccccc1 | i | i | 8 | 86* | i | i
Cc1ccnc2nc(C(=O)OCC(=O)Nc3ccccc3C(C)(C)C)nn12 | i | i | 3 | -23 | i | i
CCCCCCC(=O)N(O)C1CC(=O)N(c2ccc(Br)cc2)C1=O (stereo not drawn) | i | i | 80* | -16 | i | i
CC(=O)c1c(C)[nH]c(C(=O)CSc2nnc(-c3ccco3)n2Cc2ccccc2)c1C | i | i | 8 | 62* | i | i
COc1ccc(C(=O)NCc2ccccc2)cc1S(=O)(=O)N1CCCc2ccccc21 | i | i | 9 | 8 | i | i
SMILES | TMEM16A act | CHT inh | HDAC3 inhib | PHOSPHO1 block | TMEM16A inh | CHT PAM
S=C(Nc1cccc2ccccc12)NN1CCOCC1 | i | i | -3 | 94* | i | i
C=CCNC(=S)NNC(=O)c1cccn(Cc2cccc(Cl)c2)c1=O | i | i | 2 | 79* | i | i
COc1ccc(CCN(C)C(=O)CSc2nc3ccccc3c(=O)n2CC2CCCO2)cc1OC (stereo not drawn) | i | . | . | . | . | .
CCOC(=O)c1c(CSC(=N)N)n(-c2ccc(Br)cc2)c2cc(Br)c(OC(C)=O)cc12 | i | . | . | 2 | . | .
O=C(NC1CCN(C(=S)NCc2ccco2)CC1)NC12CC3CC(CC(C3)C1)C2 | i | i | 0 | 89* | i | i
COCCN=C1Sc2nc3cc(C)c(C)cc3cc2CN1Cc1cccs1 | i | i | -1 | -8 | i | i
C#CCOCCOCCOCCNc1nc(N2CCN(C(=O)[C@H](CCC(=O)O)n3cc(C(N)Cc4ccc(O)cc4)nn3)CC2)nc(N2CCN(C(=O)[C@H](CCC(=O)O)n3cc(C(N)Cc4ccc(O)cc4)nn3)CC2)n1 (stereo partly drawn) | . | i | -2 | 40 | i | i
Oc1ccc(CNc2ccc(F)cc2)c2cccnc12 | i | i | -2 | 95* | i | i
N#C/C(N=Nc1ccccc1O)=N\Nc1ccccc1O | i | -11* | -6 | . | 100* | i
COc1ccc(C(=O)Nc2ccncc2)cc1[N+](=O)[O-] | i | i | 2 | -12 | i | i
COCCCNc1nc2nonc2nc1N1CCC(C(C)N2CCOCC2)CC1 (stereo not drawn) | i | i | -2 | 70* | i | i
CCOc1cccc2sc(N(CCN(C)C)C(=O)c3cc4ccccc4cc3OC)nc12 | i | i | 10 | 35 | i | i
CC1(Cc2cn(CCC#N)c3ccccc23)OCCO1 | i | i | -2 | 9 | i | i
C/C(=C\C(=O)c1ccc(Br)cc1)NCc1ccccc1 | i | i | 13 | 20 | i | i
CCN(CC)S(=O)(=O)c1cc(C)ccc1NC(=S)Nc1cccnc1 | i | i | 9 | 13 | 25* | i
c1cc2nncn2nc1N1CCCC1 | i | i | 6 | 6 | i | i
Cc1ccc(S(=O)(=O)N2CCC(=O)N(C(COCc3cccc(C)c3)Cc3ccccc3)CC2)cc1 (stereo not drawn) | -22* | i | 12 | -14 | i | i
OCCN1CCN(C(c2cccs2)c2ccc3cccnc3c2O)CC1 (stereo not drawn) | . | . | . | 105* | . | .
COCCCN1CN(S(=O)(=O)c2cccs2)c2nc3ccccc3nc21 | i | i | 9 | 8 | i | i
COc1ccc(S(=O)(=O)N(Cc2ccc(OC)c(OC)c2)Cc2ccco2)cc1 | i | i | 2 | 13 | 25* | i
CCOC(=O)c1c(-c2ccccc2)csc1NC(=O)CSc1nc(C)cc(C)n1 | i | i | 4 | -10 | i | i
CCN(CC)c1ccc(C(=S)N2CCN(c3ccccc3)CC2)cc1 | i | i | -3 | 74* | i | i
O=C(NCCc1nc(-c2ccc(F)cc2)no1)c1ccc(F)cc1 | i | i | 0 | . | i | i
c1ccc(CCNc2cnccn2)cc1 | -4.7* | i | -26 | 23 | i | i
